Experimental data taken from PubChem BioAssay (EPA / NIEHS).
“And” between values parts separate entries of the source, which are not always exact repeats. Equal entries are not always repeated. Inconclusive results are not listed. The source made the active and inactive calls. How the source made its calls, unless noted: active means hit-call score of the fitted dose curve at least 0.9, where 1 is the maximum; inactive means score below 0.9.

Target: Estrogen receptor (Homo sapiens) (UniProt P03372)
Sequence (P03372 whole entry, looked up): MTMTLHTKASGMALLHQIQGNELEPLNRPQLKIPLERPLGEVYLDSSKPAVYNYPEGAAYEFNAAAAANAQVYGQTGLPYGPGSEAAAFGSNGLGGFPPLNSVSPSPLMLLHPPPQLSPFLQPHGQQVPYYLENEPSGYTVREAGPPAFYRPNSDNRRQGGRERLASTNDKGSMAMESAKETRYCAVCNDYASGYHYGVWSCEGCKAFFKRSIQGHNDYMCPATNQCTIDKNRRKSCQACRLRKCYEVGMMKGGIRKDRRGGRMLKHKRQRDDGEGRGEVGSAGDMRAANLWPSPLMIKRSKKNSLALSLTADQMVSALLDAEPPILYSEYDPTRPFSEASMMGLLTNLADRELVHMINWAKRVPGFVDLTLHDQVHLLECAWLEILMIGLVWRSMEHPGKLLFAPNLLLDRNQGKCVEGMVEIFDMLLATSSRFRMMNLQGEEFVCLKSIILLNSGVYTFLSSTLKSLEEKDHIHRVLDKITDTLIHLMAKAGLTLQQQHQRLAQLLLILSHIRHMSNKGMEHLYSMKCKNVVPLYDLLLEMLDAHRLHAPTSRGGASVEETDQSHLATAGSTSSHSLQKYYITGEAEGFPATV
Test: CCTE_Deisenroth_AIME_384WELL_LUC_Active: CCTE's 384-well Estrogen Receptor Transactivation Assay with AIME metabolic competence (ERTA luciferase; metabolism positive), Deisenroth Lab (AID 2284030; active means hit-call score of the fitted dose curve at least 0.9, where 1 is the maximum)
Summary of the method: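 Estrogenic luciferase signal in VM7Luc4E2 cells is measured at 24 hour, after chemicals have been preconditioned 2 hours with PB/BNF-induced rat hepatic S9 in alginate. Gain of signal is fitted relative to 17beta-estradiol, across 0.002 - 200 uM.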

Structure (SMILES)	outcome
CCOc1ccc2[nH]cc(C(=O)NCc3ccccc3)c(=O)c2n1	inactive
OCCOCCOCCO	inactive
CCn1nc(C)c2c1C(=O)NCC(c1ccc(O)cc1)=N2	inactive
COS(C)(=O)=O	inactive
CC(=O)c1ccccc1	inactive
CCCCCOC(C)=O	inactive
CC(C)CC(C)O (configuration not stated)	inactive
c1ccc2c(c1)-c1cccc3c1c-2cc1ccccc13	inactive
C[C@@H](Oc1ccc(CNC(=O)c2cccnc2Oc2ccc3c(c2)OCO3)c(F)c1)C(=O)O	inactive
CCCCOC(=O)c1ccccc1	inactive
O=C1CN(N=Cc2ccc([N+](=O)[O-])o2)C(=O)N1	inactive
CC(C)CCCCCCOC(=O)C1CCCCC1C(=O)OCCCCCCC(C)C (configuration not stated)	inactive

System: not listed separately
Test: CCTE_Shafer_MEA_dev_firing_rate_mean: CCTE's Neural Network Formation Assay for Mean Firing Rate, Shafer Lab (AID 2284031);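 further: AUC of well mean spike rate recorded on DIV 5 7 9 and 12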;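 on AC50: curve fitted for loss of firing so AC50 reflects decreased mean firing rate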
Summary of the method: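 Extracellular spike frequency, AUC over DIV 5–12 recordings, in rat cortical neuron MEA cultures dosed from plating; loss direction vs DMSO.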

Structure (SMILES)	outcome	AC50
CCOc1ccc2[nH]cc(C(=O)NCc3ccccc3)c(=O)c2n1	inactive	
NNC(=O)c1ccncc1	inactive	
c1ccc2c(c1)-c1cccc3c1c-2cc1ccccc13	inactive	
OC(Cn1cncn1)(Cn1cncn1)c1ccc(F)cc1F	inactive	
O=C(Cl)C(F)(F)C(F)(F)C(F)(F)C(=O)Cl	inactive	
FC(F)(F)COC(OCC(F)(F)F)OCC(F)(F)F	inactive	
CCCC(CCC)C(=O)O	inactive	
NC(=O)N1c2ccccc2C=Cc2ccccc21	inactive	
OC(O)(C(F)C(O)(O)C(F)(F)F)C(F)(F)F	inactive	
OCCC(F)(F)C(F)(F)C(F)(F)C(F)(F)F	inactive	
NCC(F)(F)C(F)(F)C(F)(F)C(F)(F)F	inactive	
C[C@]12C=CC(=O)C=C1CC[C@H]1[C@@H]3C[C@@H](O)[C@](O)(C(=O)CO)[C@@]3(C)C[C@H](O)[C@@]12F	inactive	
Cn1cc[nH]c1=S	inactive	
FC(F)(F)C(F)(F)C(F)(F)C(F)(F)C(F)(F)C(F)(F)I	inactive	
Nc1ccn([C@@H]2O[C@H](CO)[C@@H](O)[C@@H]2O)c(=O)n1		260 nM (active) and 3.02 µM (active)
